{
  "source": "PubChem BioAssay AID743152",
  "about": "(Broad Institute, 2013)",
  "note": "Calls of active or inactive are those of the source.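 The calls were made as follows: active = compounds that cut cell ATP glow, with a fitted half-effect dose at or under their top tested dose; inconclusive = flat partial loss of 30 to 70 percent, or poor fit; inactive = the rest.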",
  "data": [
    {"test": "A549 cell cytotoxicity, dose response, cytotoxicity control, CellTiter-Glo luminescence, dry powder, set 2 (AID 743152)", "details": "A549 viability, CellTiter-Glo ATP luminescence, 72 h; series mostly up to 26 µM", "values": [
      {"compound": "O=C1CN2Cc3c(ccc(Cl)c3Cl)N=C2N1", "outcome": "inactive"},
      {"compound": "C[C@@H]1CC(=O)NN=C1c1ccc(N2CCOCC2)cc1", "outcome": "inactive"},
      {"compound": "CC(=O)Nc1ccc(C2=NNC(=O)C[C@H]2C)cc1[N+](=O)[O-]", "outcome": "inactive"},
      {"compound": "C[C@@H]1CC(=O)NN=C1c1ccc(-c2cncnc2)cc1", "outcome": "inactive"},
      {"compound": "C[C@@H]1CC(=O)NN=C1c1ccc(Cl)cc1", "outcome": "inactive"},
      {"compound": "C[C@@H]1CC(=O)NN=C1c1ccc(F)c(F)c1", "outcome": "inactive"},
      {"compound": "COc1cc2c(cc1OC)-c1cc(=Nc3c(C)cc(C)cc3C)n(C)c(=O)n1CC2", "outcome": "inactive"},
      {"compound": "Cn1c(NC(=O)c2ccccc2)nc2ccccc21", "outcome": "inactive"},
      {"compound": "CCN(CC)c1ccc(C2=NNC(=O)CC2C)cc1[N+](=O)[O-]", "note": "(stereo not drawn)", "outcome": "inactive"},
      {"compound": "C[C@H]1CC(=O)NN=C1c1ccc(N2CCOCC2)c(F)c1", "outcome": "inactive"},
      {"compound": "CCN1N=C(c2ccc(N(CC)CC)cc2)[C@H](C)CC1=O", "outcome": "inactive"},
      {"compound": "C[C@@H]1CC(=O)NN=C1c1ccc(N2CCOCC2)c(F)c1", "outcome": "inactive"},
      {"compound": "C[C@@H]1CC(=O)NN=C1c1ccc(C2CCCCC2)cc1", "outcome": "inactive"}
    ]}
  ]
}
